Source: PubChem BioAssay (EPA / NIEHS)
“And” between values parts separate entries of the source, which are not always exact repeats. Identical values can stand only once. Where a structure was tested more than once in an assay, its records may differ in their call. The source made the active and inactive calls. Rule for the calls: active = hit-call score of the fitted dose curve at least 0.9, where 1 is the maximum; inactive = score below 0.9.

The molecules below were run on Interleukin-8 (IL8), CXCL8 (gene 3576) (assay: BSK_BF4T_IL8: BioMAP Diversity Plus: BF4T Assay for Interleukin-8 (IL8) Biomarker Activity (AID 2284263)). Conditions: primary human bronchial epithelial cells with fibroblasts.
Protocol: BSK_BF4T is a cell-based, multiplexed-readout assay that uses bronchial epithelial cells and dermal fibroblasts, a human vascular primary cell, with measurements taken at 24 hours after chemical dosing in a microplate: 96-well plate.BSK_BF4T_IL8 is an assay component measured in the BSK_BF4T assay. It measures IL-8 antibody related to regulation of gene expression using ELISA technology.Data from the assay component BSK_BF4T_IL8 was analyzed at the endpoint, BSK_BF4T_IL8, in the positive analysis fitting direction relative to DMSO as the negative control and baseline of activity. Using a type of binding reporter, gain or loss-of-signal activity can be used to understand protein changes. To generalize the intended target to other relatable targets, this assay endpoint is annotated to the 'cytokine' intended target family, where the subfamily is 'interleukins'.
The levels of cell surface (or secreted, indicated by the prefix "s") biomarker endpoints were measured by ELISA. Overt cytotoxicity to cells in confluent adherent cultures (all systems other than the BT system) was assessed by measuring total protein levels using sulforhodamine B (SRB) staining in parallel cultures at the time of biomarker measurements, indicated as SRB endpoints. For proliferation assays for adherent cell types, individual cell types are cultured at sub-confluence and relative cell numbers quantified by SRB staining at time points optimized for each system (48 h: 3C and CASM3C systems; 72 h: BT and HDF3CGF systems; 96 h: SAg system). SRB was performed by staining cells with 0.1% SRB after fixation with 10% TCA and reading wells at 560 nm.Viability and proliferation of PBMC (T cells) was quantified by Alamar Blue reduction for the SAg and BT systems. For PBMC viability (referred to as PBMC Cytotoxicity within the assay endpoint names), cells were plated (75,000/well in a 96-well plate) and then chemical samples added for 1 h before addition of activators, SEB and TSST-1 (20 ng/mL final concentration each). Cells were incubated for 90 h. Then, Alamar Blue (20 uL/well) (Invitrogen, Cat DAL1100) was added for 6 h, and the plates were read with a fluorescence microplate reader at 546/580 nm (excitation/emission). For PBMC proliferation, cells were plated and activated as above but incubated for only 16 h prior to addition of Alamar Blue. Plates were read after 6 h.

SMILES | outcome | AC50
O=S(=O)(OCC(F)F)C(F)(F)F | inactive | –
OCC(F)(F)C(F)(F)C(F)(F)C(F)(F)C(F)(F)C(F)F | inactive | –
O=C(O)C(F)(OC(F)(F)C(F)(OC(F)(F)C(F)(OC(F)(F)C(F)(F)C(F)(F)F)C(F)(F)F)C(F)(F)F)C(F)(F)F (stereo not given) | inactive | –
FC(F)(Br)C(F)(F)C(F)(F)C(F)(F)C(F)(F)C(F)(F)Br | inactive | –
FC(F)(F)C(F)(F)C(F)(F)C(F)(F)C(F)(F)C(F)(F)C(F)(F)I | inactive | 0.0527 µM (active)
C=CC(=O)OCC(F)(F)C(F)(F)C(F)(F)C(F)(F)COC(=O)C=C | inactive | 30 µM (active)
CCO[Si](CCC(F)(F)C(F)(F)C(F)(F)C(F)(F)C(F)(F)C(F)(F)F)(OCC)OCC | inactive | –
O=C(O)C=C(C(F)(F)F)C(F)(F)F | inactive | –
O=C(O)C(F)(F)C(F)(F)C(F)(F)C(F)(F)C(F)(F)C(F)(F)C(F)(F)C(F)(F)C(F)(F)C(F)F | inactive | –
C=C(C)C(=O)OCC(F)(F)C(F)(F)C(F)(F)C(F)(F)C(F)(F)C(F)(F)C(F)(F)F | inactive | –
CCCCCCCCC(F)(F)C(F)(F)C(F)(F)C(F)(F)C(F)(F)C(F)(F)F | inactive | –
FC(F)(F)C(F)(F)C(F)(F)CI | inactive | –
O=C(O)C(F)(F)C(F)(F)C(F)(F)C(F)(F)C(F)(F)C(F)(F)C(F)(F)C(F)(F)Cl | – | 51.9 µM (active) and 50.3 µM (active)
FC(F)(F)C(F)(F)C(F)(F)C(F)(F)C(F)(F)CCI | inactive | –
C=CC(=O)OCC(F)(F)C(F)(F)C(F)(F)C(F)(F)C(F)(F)C(F)(F)C(F)(F)F | inactive | –
O=P(O)(O)OCCC(F)(F)C(F)(F)C(F)(F)C(F)(F)C(F)(F)C(F)(F)F | inactive | –
O=C(CC(=O)C(F)(F)C(F)(F)F)C(F)(F)F | inactive | –
OCC(F)(F)C(F)(F)C(F)(F)C(F)F | inactive | –
O=C(O)C(F)(F)C(F)(F)C(F)(F)F | inactive | –

SMILES | outcome | AC50
OCC(F)(F)C(F)(F)C(F)(F)C(F)(F)C(F)(F)C(F)(F)F | inactive | –
O=S(=O)(O)C(F)(F)C(F)(F)C(F)(F)C(F)(F)C(F)(F)C(F)(F)C(F)(F)F | inactive | 10.4 µM (active)
C=CC(F)(F)C(F)(F)C(F)(F)C(F)(F)C(F)(F)C(F)(F)C(F)(F)C(F)(F)C=C | inactive | –
O=C(O)C(F)(F)C(F)(F)F | inactive | –
O=C(O)C(F)(F)C(F)(F)C(F)(F)C(F)(F)C(F)(F)C(F)(F)C(F)(F)C(F)(F)C(F)(F)C(F)(F)C(F)(F)C(F)(F)F | inactive | –
C=CC(F)(F)C(F)(F)C(F)(F)C(F)(F)C(F)(F)C(F)(F)C(F)(F)C(F)(F)F | inactive | –
O=C(O)C(F)(F)C(F)(F)C(F)(F)C(F)(F)F | inactive | –
C=C(C)C(=O)OCC(F)(F)C(F)(F)C(F)(F)F | inactive | –
CC(C)(C)C(=O)CC(=O)C(F)(F)C(F)(F)C(F)(F)F | inactive | –
O=C(O)C(F)(OC(F)(F)C(F)(OC(F)(F)C(F)(F)C(F)(F)F)C(F)(F)F)C(F)(F)F (stereo not given) | inactive | –
FC(F)(F)C(F)(F)C(F)(F)C(F)(F)C(F)(F)C(F)(F)C(F)(F)Br | inactive | –
NC(=O)C(F)(F)C(F)(F)C(F)(F)C(F)(F)F | inactive | –
FC(F)(F)C(F)(F)C(F)(F)C(F)(F)C(F)(F)C(F)(F)C(F)(F)C(F)(F)F | inactive | –
FC(F)(F)C(F)(F)C(F)(F)C(F)(F)C(F)(F)C(F)(F)C(F)(F)C(F)(F)CCS | inactive | –
O=C(O)C(F)(F)C(F)(F)OC(F)(F)F | inactive | –
COC(=O)CCC(F)(F)C(F)(F)C(F)(F)C(F)(F)F | inactive | –
OCC(F)(F)C(F)(F)C(F)(F)F | inactive | –
O=C(Cl)C(F)(F)C(F)(F)C(F)(F)C(F)(F)C(F)(F)C(F)(F)C(F)(F)C(F)(F)F | inactive | –
